Experimental data: PubChem BioAssay (Tox21)
Results filed as inconclusive are left out. Unmarked numbers belong to inactive results. Activity calls are given as the source filed them. The call rests on the fitted dose curve; in most records, active means well fitted activation curve with a large enough effect in the repeat runs; inconclusive means weak or mixed curves; inactive means flat fitted curve, though single readings scatter. Positions of bridges follow the written chain, without caps; N, C: chain ends. Non-standard residues stand in square brackets, D forms with d. Residues, ends and D or L forms follow the SMILES beside them. hArg = N=C(N)NCCCC[C@H](N)C(=O)O; Mpa = O=C(O)CCS

experiment: A CellTox Green Cytotoxicity Assay to monitor cytotoxicity in HEK293 cells - 16 hour (AID 1224888); settings: CellTox Green fluorescence; series mostly up to 76.8 µM; activity change: at the top concentration; further: nearly all actives have a fitted effect of over 35% in size
Excerpt: National Center for Advancing Translational Sciences [NCATS]
NIH Chemical Genomics Center [NCGC]
U.S. Environmental Protection Agency [EPA]
National Institutes of Environmental Health Sciences [NIEHS]
National Toxicology Program [NTP]
Cell-based models are critical for drug discovery. Determining the natural cytotoxic effects resulting from test compounds is an essential research activity. A CellTox Green Cytotoxicity Assay to monitor cytotoxicity in real time of continues cell culture during 40 hours of the compound treatment was used to screen Tox21 10K library compounds in Hek293 cells. CellTox Green Cytotoxicity Assay is a nonlytic, homogeneous, biofluorescent method to measure cytotoxicity in cell culture after experimental manipulation. The assay system uses a proprietary asymmetric cyanine dye that is excluded from viable cells but preferentially stains the dead cell's DNA. […] Viable cells produce no appreciable increases in fluorescence. Therefore, the fluorescence signal produced by the binding interaction with dead cell DNA is proportional to cytotoxicity.
The mixture of Hek293 cell suspension and reagents were dispensed at 600cells/6 ul/well in 1536-well tissue culture treated black solid bottom plates using a Multidrop dispenser. After the assay plates were incubated at a 37 C/5% CO2 incubator for 5 hours, 23 nL of compounds dissolved in DMSO, positive and negative controls was transferred to the assay plate by a pintool work station. The plates were incubated at 37 C for 40 hours. The fluorescence intensity were measured at 0h, 8h, 16h, 24h, 32h and 40h time points using ViewLux plate reader during compound treatment.
On the % scale 0 is the no-effect control and ±100 the full control effect; potency means the concentration at half of the fitted maximal effect.

| Compound | activity change | Potency |
| --- | --- | --- |
| C=CCOC(=O)CCCCCC | 3.62% | – |
| C=C(C)C1CC=C(C)C(=O)C1 (stereo not given) | -8.02% | – |
| CCCCOCCOC(=O)COc1ccc(Cl)cc1Cl | 5.87% | – |
| OC1(c2ccc(Cl)cc2)CCNCC1 | -1.64% [at 35.3 µM, active compounds read high] | – |
| ONc1ccccc1 | 12.4% | – |
| C/C=C(\C)C(=O)OCCc1ccccc1 | 16.3% | – |
| O=C(Cn1ccnc1[N+](=O)[O-])NCc1ccccc1 | 6.77% [at 35.3 µM, active compounds read high] | – |
| CC(C)CO | -4.49% | – |
| c1ccc2c(CC3=NCCN3)cccc2c1 | -2.01% [at 35.3 µM, active compounds read high] | – |
| CCOC(CN1CCN(CC(C)C(=O)c2ccccc2)CC1)c1ccccc1 (stereo not given) | -4.55% [at 15.8 µM, active compounds read high] | – |
| CC1OCCC1=O (stereo not given) | 1.94% | – |
| COC(=O)CCCCC(CCSS/C(CCO)=C(\C)N(C=O)Cc1cnc(C)nc1N)SC(C)=O (stereo not given) | 0.896% [at 35.3 µM, active compounds read high] | – |
| NC(=O)[C@@H]1CSSCCC(=O)N[C@@H](CCCCN=C(N)N)C(=O)NCC(=O)N[C@@H](CC(=O)O)C(=O)N[C@@H](Cc2c[nH]c3ccccc23)C(=O)N2CCC[C@H]2C(=O)N1 ([Mpa][hArg]GDWPC-NH2; disulfide 1-7) | -12.7% [at 35.3 µM, active compounds read high] | – |
| C=CCN1C[C@H](C(=O)N(CCCN(C)C)C(=O)NCC)C[C@@H]2c3cccc4[nH]cc(c34)C[C@H]21 | 0.279% [at 35.3 µM, active compounds read high] | – |
| CCc1occc(=O)c1O | 1.17% | – |
| CC(C)C[C@@H]1[C@H](c2ccccc2)OC(=O)N1CCCN1CCCCCC1 | 2.62% [at 35.3 µM, active compounds read high] | – |
| CC(C)CCOC(=O)c1ccccc1 | -0.589% | – |
| O=C1CCCCO1 | -2.57% | – |
| O=NN(CCCl)C(=O)NC1CCCCC1 | -5.55% [at 35.3 µM, active compounds read high] | – |
| COc1cc2c(cc1OC)C(=O)C(CC1CCN(Cc3ccccc3)CC1)C2 (stereo not given) | -9.51% [at 35.3 µM, active compounds read high] | – |

| Compound | activity change | Potency |
| --- | --- | --- |
| O=C1CCC(=O)N1Cl | -2.92% | – |
| CC(=O)c1cc(C)oc1C | -8.88% | – |
| CC(C)NC(=O)c1ccc(C=O)cc1 | -3.18% [at 35.3 µM, active compounds read high] | – |
| CC1=C(C(=O)O)N2C(=O)[C@@H](NC(=O)[C@H](N)C3=CCC=CC3)[C@H]2SC1 | -4.13% [at 35.3 µM, active compounds read high] | – |
| Cc1ccc(C(C)NC(=O)[C@@H](NC(=O)OC(C)C)C(C)C)cc1 (stereo not given in full) | -3.44% | – |
| CCC(=O)CC | -6.59% | – |
| CCOCCOCC | -3.82% | – |
| O/N=C/C=N/O | -5.7% | – |
| CC1=NN(c2ccc(S(=O)(=O)O)cc2)C(=O)C1 | 1.74% | – |
| Nc1nnnn1-c1ccccc1 | -0.244% [at 35.3 µM, active compounds read high] | – |
| Cc1ccc(C)c([N+](=O)[O-])c1 | -1.72% | – |
| CC/C(C)=N\O[Si](C)(O/N=C(\C)CC)O/N=C(\C)CC | -1.39% | – |
| CC1(C)CC(OC(=O)CCCCCCCCC(=O)OC2CC(C)(C)NC(C)(C)C2)CC(C)(C)N1 | -6.19% [at 15.8 µM, active compounds read high] | – |
| CCCCCCCCCOC(=O)CCCCC(=O)OCCCCCCC | – | 27.5 µM (active) |
| CCOC(=O)CC1(C)OCC(C)O1 (stereo not given) | -13.8% | – |
| CC/C=C\CCOC(=O)c1ccccc1O | -6.91% | – |
| COc1cc2c(cc1OC)CN(C(=O)[C@H](C)N[C@@H](CCc1ccccc1)C(=O)O)[C@H](C(=O)O)C2 | -12.4% [at 35.3 µM, active compounds read high] | – |
| CC(C)=CCC/C(C)=C/COC=O | 7.47% | – |
| CC1=C(O)C(=O)C(C)O1 (stereo not given) | 10.4% | – |
| CSc1cnccn1 | -10.1% | – |
